# Measured values: the OligoGym collection
# Molecular target: CTNNBIP1
# Experiment: pooled miR-30 sensor sort-seq; sequence = guide strand
# Conditions: shRNA
# Note: reference of the scale not given here.
row,Sequence,sensor-assay potency score (higher = more potent)
1,TTCTGCTGAATGTACATCTCCT,-0.0119
2,TGATCCCATCTTCCGCAGCATG,-1.86
3,TGGCTGTCAGGTTTGATCCCAT,-0.741
4,TCGGACCTTCTGCTGAATGTAC,-1.3
5,TGAATGTACATCTCCTCCGGAC,-0.75
6,CTGAATGTACATCTCCTCCGGA,-0.773
7,TCTCCTCCGGACTCTTCCCGGG,-0.954
8,TTGATATCAGCAGAACACCTGC,-0.0972
9,TTGACCACCCCTGCATAGGTGC,-1.01
10,ATCTCCTCCGGACTCTTCCCGG,-1.21
11,ATAGGTGCGCAGGAACTCCTCC,-0.215
12,TCTGCTGAATGTACATCTCCTC,-0.574

# Molecular target: CTNNBL1
# Experiment: as above
# Conditions: shRNA
row,Sequence,sensor-assay potency score (higher = more potent)
1,TGTATTATCGTGTCCGAGCAAG,-1.35
2,TTAAACACGGATAACTGCTGAA,-0.397
3,TACTCCTTGATGATATGCCTGA,-0.148
4,TGAACTTCTCTGGATTGTCTGG,-0.725
5,TTTTTTTGTCATCATCCGCTTC,-0.298
